High-throughput results: PubChem, Center for Chemical Genomics, University of Michigan
The entries come from a sample that favours hits as a whole.
Dicer inh: inhibitors of human Dicer processing of pre-microRNA; z-score at 25 µM; actives 6% (n = 47,000); cat-ELCCA pre-miR-21 Dicer processing, chemiluminescence; active compounds read high; AID 1347074; Q9UPY3; in the data active = z-score above about 3, passing the limit was not always enough;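 note: plate controls were vehicle for no effect and no enzyme for full effect; higher signal means more uncleaved substrate so more Dicer inhibition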
An asterisk follows results filed as active.

SMILES	Dicer inh
Cc1cc(C)nc(SCCc2ccncc2)n1	3.59*
C=CCn1c2ccccc2n2ncnc12	1.47
O=C(CSC(=S)NNc1ccccc1)c1cccc([N+](=O)[O-])c1	-1.15
CCOC(=O)c1cnc(-c2cccs2)nc1Nc1ccc(C)cc1	-1.27
CCOC(=O)C1=C(C)N=C2SCCC(=O)N2C1/C=C/c1ccccc1 (centres undefined)	-0.4
CCOC(=O)Nc1sc(C(=O)OC(C)C)c(C)c1C(N)=O	1.01
COC(=O)c1ccc(OCC(O)Cn2c(C)[n+](C)c3ccccc32)cc1 (centres undefined)	0.87
COc1ccc(Cl)cc1NC(=O)c1cnn2c1NC(c1ccco1)CC2C(F)(F)F (centres undefined)	3*
CCSCCOC(=O)C1=C(C)NC2=C(C(=O)CCC2)C1c1ccc(-c2ccccc2)cc1 (centres undefined)	-0.43
COC(=O)C1C(=O)CC(C)(O)C(C(=O)OC)C1c1ccc(OC)cc1 (centres undefined)	1.63
O=c1sc2ccccc2c(N2CCN(c3ccccc3)CC2)c1[N+](=O)[O-]	0.84
O=C(Nc1csc(-c2cccs2)n1)Nc1ccccc1Cl	-1.69
C/C(O)=C(\N=O)C(=O)Nc1ccccc1	-0.95
O=C(N1CCN(c2ccccc2)CC1)N1c2ccccc2Sc2ccccc21	1.28
O=C1CC(c2ccccc2)CC(=O)N1Cc1csc2ccccc12	0.56
COc1cc(CNCCSc2nnnn2C)ccc1OCc1cccc(Cl)c1	-0.89
Clc1ccc(-c2nc(-c3ccncc3)no2)cc1	1.73
CCOC(=O)C1=C(C)NC2=C(C(=O)CC(C)(C)C2)C1c1ccc(OC)cc1 (centres undefined)	-1.14
Cc1ccc(NC(=O)/C=C/C(=O)Nc2ccc(C)c(Cl)c2)cc1Cl	0.84
O=C(c1nn2c(c1Cl)NC(c1cccs1)CC2C(F)(F)F)N1CCCc2ccccc21 (centres undefined)	2.77
O=C1OC2(CCCC2)OC(=O)C1=Cc1ccoc1	3.46*
CCOC(=O)c1oc2ccccc2c1CSc1ccccn1	-0.38
Cc1ccc(S(=O)(=O)n2ccc3cc(N)ccc32)cc1	5.69*
COC(=O)Cc1nc(NC(=O)c2nc(-c3ccccc3)oc2C)sc1C	0.09
COC(=O)c1cccc(COC(=O)CCc2nc3ccccc3[nH]c2=O)c1	1.88
SMILES	Dicer inh
Cn1nc([N+](=O)[O-])nc1Sc1nnc(-c2ccco2)o1	0.36
COc1cc(S(=O)(=O)Nc2cccnc2)ccc1Br	-0.61
CCCCSc1nnc2c(n1)OC(C)=Nc1ccc(Br)cc1-2	1.26
CCN(CC)C(=O)C1Sc2nnc(C)n2NC1c1ccc(OC)c(Br)c1 (centres undefined)	-0.55
CCCCC(=O)N(c1ccc2oc(=O)sc2c1)S(=O)(=O)c1ccccc1	-0.63
O=C(CSc1nc2ccccc2nc1N1CCCC1)Nc1ccc(Br)cc1	2.3
CC(CC(=O)O/N=C(\N)c1ccc(C(F)(F)F)cc1)S(=O)(=O)c1ccc(Cl)cc1 (centres undefined)	-2.03
O=C(O)CCCNS(=O)(=O)c1ccc(Cl)cc1	1.21
CS(=O)(=NS(=O)(=O)NC(=O)Nc1cccc(C(F)(F)F)c1)c1ccccc1 (centres undefined)	0.76
CCCOC(=O)C1=C(C)NC2=C(C(=O)CC(c3ccccc3)C2)C1c1ccc(C)cc1 (centres undefined)	1.12
C=CCOc1ccc(C2C(C#N)=C(N)Oc3cc(O)ccc32)cc1Cl (centres undefined)	12.5
Cc1ccc(NC(=O)Nc2ccc(C(F)(F)F)cc2)cc1NS(C)(=O)=O	6.26*
O=C(CCSc1nnc(NC2=NS(=O)(=O)c3ccccc32)s1)Nc1ccccc1	3.18*
CN(C)c1ccc(C2CC(=O)C=C(NC3Cc4ccccc4C3)C2)cc1 (centres undefined)	4.63*
CCn1c2c(c(=O)[nH]c1=O)C(c1cccc3ccccc13)C1=C(N2)c2ccccc2C1=O (centres undefined)	3.38*
Cc1[nH]c2[nH]n(-c3ccccc3)c(=O)c2c(=O)c1Cc1cccc(Cl)c1	-1.93
CCCOC(=O)C1=C(C)NC2=C(C(=O)CC(c3ccccc3OC)C2)C1c1coc2ccccc2c1=O (centres undefined)	5.98*
COc1ccc(/C=C2\CN(C)C/C(=C\c3ccc(OC)cc3)C2=O)cc1	-0.55
CC1CCCC(C)N1C(=O)c1cc2n(n1)C(C(F)(F)F)CC(c1ccc(Cl)cc1)N2 (centres undefined)	0.63
O=C(C1CC1)N1c2ccccc2Sc2ccccc21	1.24
COC(=O)C(CC(C)C)NC(=O)CSc1nnc(C)c(=O)[nH]1 (centres undefined)	0.85
Cc1cc2nc(-c3cccc(N)c3)oc2cc1C	0.66
CC1(C)OC(=O)c2ccccc2-c2ccccc21	0.83
COc1ccc(Cc2nnc(Nc3ccc(Cl)cc3Cl)o2)cc1OC	3.89*
COC(=O)c1ccc2nsnc2c1	3.81*
SMILES	Dicer inh
CCCC1=C(C(=O)OCC)C(c2ccccc2)n2c(nc3ccccc32)N1 (centres undefined)	-0.46
O=C(/C(=C/Nc1cc(C(F)(F)F)cc(C(F)(F)F)c1)[N+](=O)[O-])c1ccc(Cl)c(Cl)c1	0.18
COc1cccc2c1OC(CC(C)C)N1N=C(c3ccccc3O)CC21 (centres undefined)	8.32*
CS(=O)(=O)c1ccc2nc(N)sc2c1	2.45
Cn1c2c(c(=O)n(C)c1=O)CN(CCCCN)CN2	-1.13
COc1ccc(-c2nnc3c4ccccc4c(C)nn23)cc1S(=O)(=O)N1CCCC1	5.49*
CC1CC(C)CN(S(=O)(=O)c2cccc(-c3cn4cc(Cl)ccc4n3)c2)C1 (centres undefined)	-0.12
C=CCOc1ccc(/C(O)=C2/C(=O)C(=O)N(CCOC)C23C(=O)N(C)c2ccccc23)cc1 (centres undefined)	-0.06
CC1(C)Cc2c(c(N3CCOCC3)nc3sc4c(=O)n(-c5ccccn5)cnc4c23)CO1	0.26
CCOc1cc(C2c3c(oc4ccc(F)cc4c3=O)C(=O)N2Cc2ccc(C)cc2)ccc1O (centres undefined)	1.74
